The list is not random: actives were taken first. Their share in the collection is about 3.4%.
MITF inh – blocks human microphthalmia-associated transcription factor; AlphaScreen MITF homodimerization, bead proximity signal; inhibition, % at 2.6 µM; 0.91% of 650,000 active; AID 1259374; in the data active = inhibition above about 50%;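 also: 0% = vehicle wells with protein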
FBW7 act – activators of human E3 ligase FBW7; Q969H0; AlphaScreen FBW7–phospho-cyclin E peptide binding, activator screen; normalized activity (activation), % at 26.1 µM; 0.13% of 650,000 active; AID 1259310; in the data active = normalized activity above about 1.9%;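 also: purified mutant Fbw7 with reduced substrate affinity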
Target sequence (Q969H0 whole entry, looked up): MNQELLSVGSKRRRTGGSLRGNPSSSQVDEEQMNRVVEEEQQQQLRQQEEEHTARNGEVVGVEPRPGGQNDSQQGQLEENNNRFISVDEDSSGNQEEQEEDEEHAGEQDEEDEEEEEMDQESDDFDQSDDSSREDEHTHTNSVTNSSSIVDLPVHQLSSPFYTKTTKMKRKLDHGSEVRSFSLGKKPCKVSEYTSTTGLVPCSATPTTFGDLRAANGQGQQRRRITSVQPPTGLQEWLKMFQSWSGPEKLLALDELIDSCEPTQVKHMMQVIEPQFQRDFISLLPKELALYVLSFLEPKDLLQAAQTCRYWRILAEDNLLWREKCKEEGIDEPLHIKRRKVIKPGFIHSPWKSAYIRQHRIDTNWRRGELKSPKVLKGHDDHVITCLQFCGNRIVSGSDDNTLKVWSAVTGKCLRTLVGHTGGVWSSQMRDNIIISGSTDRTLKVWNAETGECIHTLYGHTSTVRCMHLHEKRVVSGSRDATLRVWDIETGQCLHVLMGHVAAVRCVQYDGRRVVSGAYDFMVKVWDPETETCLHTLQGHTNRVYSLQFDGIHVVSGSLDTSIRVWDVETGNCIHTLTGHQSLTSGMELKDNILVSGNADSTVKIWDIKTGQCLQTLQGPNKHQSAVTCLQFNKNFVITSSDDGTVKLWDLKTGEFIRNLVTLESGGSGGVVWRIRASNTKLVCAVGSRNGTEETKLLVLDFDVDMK
GPR151 ag – human GPR151 activation; Q8TDV0; PathHunter beta-arrestin GPR151 cells, luminescence; activation, % at 11.2 µM; 1% of 650,000 active; AID 1508602; in the data active = activation above about 4.9%;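 also: 0% = median of compound wells and 100% = cells with positive control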
TEAD-YAP inh – TEAD-YAP interaction inhibition; HEK-TIYL cells, TEAD-Gal4/YAP UAS-luciferase luminescence; inhibition, % at 9.12 µM; 1.4% of 640,000 active; AID 1259422; in the data active = inhibition above about 32%;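 also: 0% = median of test compound wells and 100% = reference inhibitor wells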
GPR151 confirm – human GPR151 activation, confirmation screen. shares compounds with GPR151 ag. GPR151 PathHunter beta-arrestin cells, luminescence, 90 min; % of EA-reagent control over plate median. activation, % at 11.2 µM. 6,700 tested, under 10 active. AID 1508609;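 active = mean percent activation across replicates above the confirmation screen cutoff of 4.91%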
GPR119 ag – counter-screen for GPR151 activators: effect on human GPR119 | 0.3% of 6,700 active | activation, % at 11.2 µM | shares compounds with GPR151 ag | GPR119 PathHunter beta-arrestin cells, luminescence, 90 min; 0 = compound-well median, 100 = enzyme-acceptor control;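 active = mean percent activation in the counterscreen above 29.09%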;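 also: counterscreen on off-target GPR119 to flag nonselective hits from the GPR151 activator screen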
Numbers without * were called inactive; · = no result given; ! = a repeat was not active.

SMILES	MITF inh	FBW7 act	GPR151 ag	TEAD-YAP inh	GPR151 confirm	GPR119 ag
O=C(Nc1ccc(Oc2cccc(Oc3ccc(NC(=O)c4ccccc4F)cc3)c2)cc1)c1ccccc1F	12	0	18*	-2	-1	-10
Nc1nc2nonc2nc1N1CCOCC1	-5	0	0	5	·	·
Cc1cc(NC(=O)C2CC2)n(-c2nc3ccccc3[nH]2)n1	-1	0	9.1*	29	0	-5
CCN(CC)C(=O)C1CCCN(c2nc3ncnc(Nc4ccc(Oc5ccccc5)cc4)c3[nH]2)C1 (stereo unspecified)	7	0	5.8*	6	1	7
CN1C(=O)[C@H]2CN(C(=O)c3ccc(Cl)cc3)CCN2C(=O)[C@@H]1CO	15	0	0	-1	·	·
COc1ccc(S(=O)(=O)CCC(=O)Nc2ccccc2Br)cc1	3	0	9.4*	-9	0	-4
CCCOC(=O)C1=C(C)N(CC)C(=O)NC1c1ccc(Br)cc1 (stereo unspecified)	14	1	-3	13	·	·
CCc1n[nH]c(=S)n1/N=C(\C)c1ccc(Br)cc1	19	0	0	9	·	·
CCc1ccccc1N(CC(=O)NC(C)(C)CC)C(=O)CCC(=O)Nc1ccccn1	21	0	-1	-2	·	·
COc1ccc(C(N)P(=O)(O)O)cc1O (stereo unspecified)	17	0	2	1	·	·
CCOc1cc(S(=O)(=O)NC2CC(C)(C)NC(C)(C)C2)c(C)cc1C	8	0	-1	-3	·	·
O=C(COc1ccc(C(=O)NCCc2ccccc2)cc1)Nc1ccccc1F	13	0	28*	2	-1	-5
COc1ccc(NC(=O)C(=O)NNC(=O)c2cccc(OC)c2)cc1	-6	0	6.1*	-3	0	4
CN1CCN(C(=O)c2ccc(-c3nc4ccc(C(=O)NCCOc5ccccc5)cc4s3)cc2)CC1	-8	0	5.3*	-24	2	3
N#Cc1c(-c2ccccc2)cc(-c2ccccc2)nc1SCc1ccc(Cl)c(Cl)c1	5	0	0	-8	·	·
COc1cc(Nc2nc(Nc3ccc4c(c3)OCO4)c3ncn(Cc4ccc(C(F)(F)F)cc4)c3n2)cc(OC)c1OC	0	0	5.5*	-5	0	-1
CCOc1ccc(NC(=O)Cn2cnc3ccccc3c2=O)cc1	3	0	0	1	·	·
Cc1ccc(CNC(=O)CN(Cc2ccccc2)S(=O)(=O)c2ccccc2)cc1	12	0	-1	5	·	·
C=CCNc1nc(-c2ccc(OC)c3ccccc23)cs1	16	0	5.4*	0	0	-4
CC(C)CC(NCC(O)Cn1c2ccccc2c2ccccc21)C(=O)O (stereo unspecified)	-7	0	1	0	·	·
COc1ccc2nc(N3CCCC3)sc2c1	12	0	-6	2	·	·
CC(C)C1=CC(=Nc2ccc(S(N)(=O)=O)cc2)C=C(C(C)C)C1=O	4	0	14*	8	1	9
O=C(COc1ccc(Cl)c2ccccc12)NCCCN1CCCC1=O	0	0	1	-7	·	·
CCC(C)NC(=O)c1sc2nc(C)nc(N3CCC(C)CC3)c2c1C (stereo unspecified)	5	0	6.9*	0	0	-1
CS(=O)(=O)N(CC(=O)NCCSc1ccc(Cl)cc1)c1cccc([N+](=O)[O-])c1	1	0	2	11	·	·
Cc1ccc(-n2c(SCC(=O)N3CCCC3)nc3c(sc(=S)n3-c3cc(C)ccc3F)c2=O)cc1	6	0	6.7*	7	1	0
CC1=C(C(=O)Nc2ccccc2)C(c2ccco2)C(C#N)=C(SCC(=O)Nc2ccc(F)cc2)N1 (stereo unspecified)	16	0	5.9*	4	0	14
CN1C(=O)c2cccc(NC(=O)COc3ccc(Cl)cc3Cl)c2C1=O	13	0	1	7	·	·
